Measured values taken from PubChem BioAssay.
Unmarked numbers belong to inactive results. How the calls were made is not given here.

target: Pantothenate synthetase (Mycobacterium tuberculosis (strain ATCC 25618 / H37Rv)) (UniProt P9WIL5); assay: Coupled enzyme confirmation of inhibitors against recombinant Mtb PanC (AID 375); conditions: coupled enzyme assay; at 10 µM, active compounds read high;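 further: 0% = full reaction with vehicle and 100% = no enzyme background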
Sequence (P9WIL5 whole entry, looked up): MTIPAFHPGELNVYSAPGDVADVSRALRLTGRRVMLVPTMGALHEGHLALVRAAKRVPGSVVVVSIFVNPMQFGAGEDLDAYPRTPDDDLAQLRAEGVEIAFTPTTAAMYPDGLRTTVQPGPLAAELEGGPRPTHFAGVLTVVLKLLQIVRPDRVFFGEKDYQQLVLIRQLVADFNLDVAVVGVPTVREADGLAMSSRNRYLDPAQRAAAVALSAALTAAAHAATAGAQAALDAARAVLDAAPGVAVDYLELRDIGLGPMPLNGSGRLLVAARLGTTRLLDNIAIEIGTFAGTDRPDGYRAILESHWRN

**Q.** How did the inhibition turn out when `CCN(CC)S(=O)(=O)c1ccc2c(c1)nc(SCC(=O)NC1CC1)n2-c1ccccc1OC` was run?
**A.** Its inhibition is 0%.

**Q.** With `CN1CCCN=C1COC(=O)C(O)(c1ccccc1)C1CCCCC1` (stereo not drawn) as the compound, how does the inhibition read?
**A.** Its inhibition is 0%.

**Q.** For `CCC1Cc2c(nc3c4c(nc(N5CCOCC5)c(C#N)c24)NC(C)=N3)O1` (stereo not drawn), which inhibition is on record?
**A.** The inhibition was 0%.

**Q.** With `Cc1cc(C)nc(N2CCC(C(=O)NCc3cccc(C(F)(F)F)c3)CC2)n1` as the compound, how does the inhibition read?
**A.** The inhibition was 3%.

**Q.** With `O=C1C/C(=C/NCc2ccccc2)C(=O)N1` as the compound, how does the inhibition read?
**A.** The inhibition was 3%.

**Q.** `CCCN(CCC)S(=O)(=O)c1ccc(NS(C)(=O)=O)cc1` was tested. Which inhibition did it give?
**A.** Its inhibition is 0%.

**Q.** Which inhibition does the source give for `O=c1ccc2cc3c([nH]c4ccc(Br)cc43)oc-2c1O` here?
**A.** Its inhibition is 0%.

**Q.** For `CC(=O)N1CCN(C(C)=O)C1c1ccccc1`, which inhibition is on record?
**A.** The inhibition was 2%.

**Q.** `CN(C)CCCN1c2ccccc2Sc2ccc(C(F)(F)F)cc21` was tested. Which inhibition did it give?
**A.** Its inhibition is 0%.

**Q.** For `O=C(c1ccccc1)N1CCN(CC2CC=CCC2)CC1` (stereo not drawn), which inhibition is on record?
**A.** The inhibition was 0%.

**Q.** `CC(C)NCC(O)COc1ccc(CCOCC2CC2)cc1` (stereo not drawn) was tested. Which inhibition did it give?
**A.** The inhibition was 0%.

**Q.** `c1cc2c(cc1Nc1nc(-c3ccc4c(c3)OCO4)cs1)OCCO2` was tested. Which inhibition did it give?
**A.** Its inhibition is 4%.

**Q.** Which inhibition does the source give for `CCOc1cc(NC(=O)c2ccco2)c(OCC)cc1NC(=O)CCc1ccc(OC)cc1` here?
**A.** The inhibition was 3%.

**Q.** How did the inhibition turn out when `Cc1cc(=O)n(C)c(=O)n1CCCCCN1CCCC1` was run?
**A.** The inhibition was 0%.

**Q.** With `CCCOc1cccc(-c2nnc(N)s2)c1` as the compound, how does the inhibition read?
**A.** The inhibition was 0%.

**Q.** How did the inhibition turn out when `CC1(C(=O)NC2CCCCC2)CCC(=O)N1Cc1cccs1` (stereo not drawn) was run?
**A.** The inhibition was 0%.

**Q.** Which inhibition does the source give for `COc1cccc(N(C(=O)c2ccco2)C(C(=O)NC2CCCC2)c2ccc(N(C)C)cc2)c1` (stereo not drawn) here?
**A.** The inhibition was 0%.

**Q.** How did the inhibition turn out when `O=C(O)CCc1ccc(-c2ccc(F)cc2)n1CC(=O)O` was run?
**A.** Its inhibition is 0%.
